Screens from PubChem.
This is a sample that favours compounds with a hit; in the whole collection about 12% have one here.
HP1b binding inh – HTS for Inhibitors of HP1-beta Chromodomain Interactions with Methylated Histone Tails. 390,000 compounds, 0.56% hits. AlphaScreen HP1-beta / biotin-H3K9me3 peptide binding. Chromobox protein homolog 1 (Homo sapiens), P83916. Potency, µM (doses to about 114 µM), for inactives: at the highest dose activity change, negative = inhibition, most hits filed as inhibitors. AID 540317, 2011; note: potency is the fitted concentration of half-maximal effect; nearly all actives have a fitted effect of over 70% in size
Target sequence (P83916 whole entry, looked up): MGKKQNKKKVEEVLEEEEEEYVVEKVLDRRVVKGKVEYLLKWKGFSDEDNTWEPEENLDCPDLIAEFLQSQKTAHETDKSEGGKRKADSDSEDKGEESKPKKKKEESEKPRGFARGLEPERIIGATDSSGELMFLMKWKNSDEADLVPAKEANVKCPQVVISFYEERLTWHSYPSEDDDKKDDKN
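Compound inhibition of the preformed complex between 50 nM HP1-beta and 50 nM biotinylated H3K9me3 peptide was read by AlphaScreen. Buffer was PBS pH 7.4 with 0.01% Tween-20. Incubations ran 30 min at room temperature, with 10 ug/mL donor/acceptor beads.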
G9a block – qHTS Assay for Inhibitors of Histone Lysine Methyltransferase G9a. G9a H3K9 monomethylation, AlphaScreen, 2 h. Potency, µM (highest dose often 102 µM), inactives show top-dose activity, negative = inhibition, hits mostly inhibitors. 350,000 compounds, 8.8% hits. AID 504332, 2011; note: potency is the fitted concentration of half-maximal effect; % is set by controls: 0 for no effect and ±100 for the full control effect; nearly all actives have a fitted effect of over 75% in size
Target sequence (Q96KQ7 913-1193 limits assumed): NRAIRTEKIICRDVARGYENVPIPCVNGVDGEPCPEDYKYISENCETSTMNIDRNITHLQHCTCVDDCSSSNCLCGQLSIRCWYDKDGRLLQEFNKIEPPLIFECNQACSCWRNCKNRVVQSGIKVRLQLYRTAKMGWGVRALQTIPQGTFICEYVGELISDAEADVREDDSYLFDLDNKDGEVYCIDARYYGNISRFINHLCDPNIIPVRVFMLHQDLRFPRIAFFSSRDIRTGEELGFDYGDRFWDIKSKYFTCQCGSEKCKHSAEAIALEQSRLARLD
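Methyltransferase reactions run at room temperature for 2 h (20 nM enzyme, 500 nM biotin-H3K9 peptide, 20 uM SAM) after a 15 min compound preincubation; product detected by AlphaScreen beads and anti-H3K9me1 antibody.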
PI5P4K alpha inh – qHTS for Inhibitors of phosphatidylinositol 5-phosphate 4-kinase (PI5P4K) | Phosphatidylinositol 5-phosphate 4-kinase type-2 alpha (Homo sapiens), P48426 | PI5P4Kalpha enzyme, ADP-Glo luminescence, 60 min; active compounds read low | max response, % | 330,000 compounds, 1.2% hits | AID 652105, 2013; active = max response of -50% or lower; inconclusive = between -30% and -50%; inactive = -30% or higher; note: value at the top dose of about 77 µM; % is set by controls: 0 for no effect and ±100 for the full control effect
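Luminescence from ADP-Glo served as readout of PI5P4Kalpha activity in a qHTS format. Reaction: enzyme, substrate, compound, ATP at 5 microM final, 60 min at RT.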
BAZ2B block – qHTS Assay for Inhibitors of BAZ2B | Bromodomain adjacent to zinc finger domain protein 2B (Homo sapiens), Q9UIF8 | AlphaScreen BAZ2B-H3K14Ac peptide displacement | Potency, µM (doses to about 114 µM), for the others: at the top dose activity change, negative = inhibition, actives largely listed as inhibitors | 360,000 compounds, 4.4% hits; note: potency is the fitted concentration of half-maximal effect; % is set by controls: 0 for no effect and ±100 for the full control effect; nearly all actives have a fitted effect of over 60% in size
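AlphaScreen displacement of biotin-H3(5-23)K14Ac peptide (50 nM final) from BAZ2B (50 nM final) in PBS pH 7.4, 0.01% Tween-20; complex preformed 30 min RT, then compounds (top 110 uM) 30 min RT, beads 20 min dark.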
PLK1 PBD inh – qHTS for Inhibitors of PLK1-PDB (polo-like kinase 1 - polo-box domain): Primary Screen | Serine/threonine-protein kinase PLK1 (Homo sapiens), P53350 | 360,000 compounds, 2.8% hits | Potency, µM, inactives show max response, negative = inhibition, most hits filed as inhibitors | Plk1 PBD binding of FITC phosphopeptide, fluorescence polarization; note: potency is the fitted concentration of half-maximal effect; series mostly up to about 57 µM; % is set by controls: 0 for no effect and ±100 for the full control effect; nearly all actives have a fitted effect of over 65% in size
JMJD2A Tudor – qHTS Assay for Inhibitors of JMJD2A-Tudor Domain | Lysine-specific demethylase 4A (Homo sapiens), O75164 | AlphaScreen JMJD2A-Tudor / H3K4me3 peptide binding | Potency, µM (doses to about 114 µM), without a hit: at the top dose activity change, negative = inhibition, hits mostly inhibitors | 390,000 compounds, 4.4% hits | AID 504339, 2011; note: potency is the fitted concentration of half-maximal effect; % is set by controls: 0 for no effect and ±100 for the full control effect; nearly all actives have a fitted effect of over 50% in size
Starred values were filed as active, the others as inactive; ? = inconclusive; . = no result shown; [ ] = dose if it differs, or a comment. Unless noted, calls come from the whole dose curve; as a rule, active = well fitted curve in the direction sought with a large enough effect; inconclusive = small, poorly fitted or top-dose-only effect, or another doubt; inactive = no such curve, though single readings can be large; an effect the other way counts as inactive or inconclusive.

SMILES | HP1b binding inh | G9a block | PI5P4K alpha inh | BAZ2B block | PLK1 PBD inh | JMJD2A Tudor
O=C1CCc2cc(S(=O)(=O)Nc3cccc(B(O)O)c3)ccc2N1 | . | . | . | . | . | 4%
C/C=C/c1ccc(OCc2cc(=O)n3cc(C)ccc3n2)c(OC)c1 | 20% | . | -11 | ? | -9% | -31%
O=C(Nc1ccc2c(c1)OCCO2)c1ccc2nccnc2c1 | 21% | -25% | . | -21% | -13% | -5%
CN(C)c1ccc(C(O)c2cc3ccccc3s2)cc1 (stereo not drawn) | ? | . | 7 | . | -6% | 32µM*
O=C(CSc1ccccc1)N1CCN(S(=O)(=O)c2ccccc2)CC1 | 21% | 3%[12.7 µM] | -6 | -3% | 12µM* | -18%
CN(C)c1ccc(/C=C2\CCCc3c2nc2ccccc2c3C(=O)O)cc1 | 11% | 40µM* | 7 | -23% | -5% | -17%
Cc1ccc(/C=C/C(=O)NCc2cccs2)o1 | ? | 13µM* | -28 | ? | -14% | ?
CCN(CCCNC(=O)COc1cc(=O)n(C)c2ccccc12)c1cccc(C)c1 | -1% | 35µM* | 1 | 50µM* | 4% | ?
COCc1cc(=O)n2[nH]c(N)nc2n1 | 26% | . | -1 | 50µM* | 1% | -31%
COc1ccc(OC)c(Nc2nc(-c3c(C)nc4ncccn34)cs2)c1 | 0% | 28µM* | -6 | ? | -7% | ?
O=C(NCCN1CCOCC1)c1c(O)nc2sccn2c1=O | 4% | ? | 3 | -28% | -3% | 32µM*
O=C(OCC(=O)N1CCOCC1)c1ccc2c(c1)OCCO2 | 47% | -1% | 1 | 4% | -3% | -4%
Cc1cc(C)c(NC(=O)c2c[nH]c(=S)n2-c2ccc(F)cc2)c(C)c1 | 28% | 2.8µM* | 2 | -21% | -2% | ?
O=C(O)c1cc(S(=O)(=O)NC(Cc2c[nH]c3ccccc23)C(=O)O)ccc1Cl (stereo not drawn) | 39% | 45µM* | -4 | -36% | -10% | -11%
Cc1cc(NS(=O)(=O)c2ccccc2)cc(Cl)c1O | -26% | 2.2µM* | -2 | 12% | -10% | 89µM*
CCCC(C(=O)Nc1nccs1)c1ccccc1 (stereo not drawn) | 18% | 9% | -4 | -6% | -1% | 16%
CCCCN(C(=O)c1cc(Cl)nc2ccccc12)c1c(N)n(Cc2ccccc2)c(=O)[nH]c1=O | 18% | 50µM* | 3 | -5% | -9% | -12%
CCCCCC(=O)NC(=S)Nc1cccc(C(C)=O)c1 | 34% | 3%[59 µM] | 1 | 9% | -8% | 2%
Cc1nc(SCC(=O)Nc2ccccc2C)cc(-c2ccccc2)n1 | 10% | 6%[59 µM] | . | -2% | . | -17%
COc1ccc(C(=O)CSc2nnc(CNc3ccc(F)cc3)o2)cc1 | 22% | -2%[59 µM] | -6 | -11% | -15% | -12%
C#CCOc1c(Cl)cc(/C=C2/C(=O)ON=C2C)cc1OCC | 4% | 40µM* | -10 | -36% | 6µM* | -13%
CCN(CC)CCCN1C(=O)C(O)=C(C(=O)c2sc(C)nc2C)C1c1ccc(C)o1 (stereo not drawn) | . | -17%[59 µM] | . | -22% | . | .
COc1ccc(C#CC2=CC(=O)CC(C)(C)C2)cc1 | . | . | 1 | . | -27% | .
COc1cccc(CN(C)C(=O)CNC(=O)c2cccs2)c1OC | 41% | -7% | -2 | 5% | 0% | -1%
COc1cccc(OCC(O)CN2CCN(CCN3C(=O)c4cccc5cccc(c45)C3=O)CC2)c1 (stereo not drawn) | 1% | 50µM* | 3 | -38% | -11% | ?
SMILES | HP1b binding inh | G9a block | PI5P4K alpha inh | BAZ2B block | PLK1 PBD inh | JMJD2A Tudor
O=C(NCc1ccc(Cl)cc1)C1CCN(S(=O)(=O)c2ccccc2)CC1 | -18% | -6% | -7 | -7% | 27µM* | -2%
O=C(O)c1ccccc1/C=N/n1c(C2CCCCC2)n[nH]c1=S | -25% | 22µM* | -21 | -12% | -18% | 7.9µM*
S=c1[nH]c2ccccc2s1 | . | 11µM* | . | . | . | .
COC(=O)N1CCCCC1c1cc(C(=O)NCc2ccccc2)no1 (stereo not drawn) | . | . | 3 | . | 3% | .
O=C1C(c2ccc(C(F)(F)F)cc2)=C(Nc2ccc(Cl)cc2)c2ccccc21 | 4% | -13%[59 µM] | . | -22% | . | -18%
COc1cc(CN2CCC(C(=O)NC3CCCC3)CC2)ccc1O | ? | ? | -5 | 32µM* | -3% | ?
S=c1[nH]nc(-c2ccco2)n1/N=C/c1cccc(Cl)c1Cl | -38% | 1.4µM* | -13 | 50µM* | -29% | 35µM*
CCSc1ncc(Cl)c(C(=O)Nc2ccc(S(=O)(=O)N3CCC(C)CC3)cc2)n1 | 27% | -35%[59 µM] | . | -17% | . | -19%
CCn1ccnc1CN1CCc2c([nH]c3ccccc23)C1C(C)(C)C (stereo not drawn) | -4% | ? | 1 | ? | 2% | ?
COCCNC(=S)NNc1cccc(C(=O)O)c1 | ? | 10µM* | -25 | . | 21µM* | 10µM*
CN(CCCNC(=O)C1CCN(S(=O)(=O)c2cccc3nsnc23)CC1)Cc1ccccc1 | 16% | 1% | -2 | -34% | -4% | -13%
Cc1cccc(OCC(=O)Nc2ccc(Cl)c(-c3nc4ncccc4o3)c2)c1C | 40% | 5%[59 µM] | . | 5% | . | 4%
CCC(C)NC(=O)c1c(C)oc2ncn(CC(C)C)c(=O)c12 (stereo not drawn) | 28% | 0%[59 µM] | . | 10%[57.1 µM] | . | 4%
Clc1ccc(CN2CCc3nc(Nc4ccc5c(c4)OCCO5)ncc3C2)cc1 | -22% | -29%[12.7 µM] | . | 18µM* | . | 28µM*
COc1ccc(NC(=O)NNC(=O)COc2ccc([N+](=O)[O-])c(C)c2)cc1OC | 26% | . | 2 | -11% | -4% | -17%
O=c1[nH]c(-[n+]2ccc3ccccc3c2)c(/C=N/N=C(\[O-])c2ccccc2)s1 | 35% | ? | -13 | -18% | -25% | -9%
